Bioassay records deposited in PubChem BioAssay by National Center for Advancing Translational Sciences (NCATS).
D3 antag – qHTS of D3 Dopamine Receptor Antagonist: qHTS; D(3) dopamine receptor (Homo sapiens), P35462; D3R cells, DiscoveRx beta-arrestin luminescence, antagonist mode; hits give low values; max response, negative = inhibition, %; 360,000 compounds, 2.5% hits; in the data active = max response below about -50%; inconclusive = no clear call, values can overlap the other calls; note: % is set by controls: 0 for no effect and ±100 for the full control effect
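Cells plated overnight at 1500 cells/well, then exposed to library compounds with dopamine controls for 90 minutes at 37 degrees C. DiscoveRx reagent added for 30–60 minutes at room temperature; luminescence read, quantitative HTS format.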
D1 ag – Allosteric Agonists of the Human D1 Dopamine Receptor: qHTS; D(1A) dopamine receptor (Homo sapiens), P21728; HEK293 T-REx D1 cells, calcium flux, agonist mode; activation, % at 2 µM; 360,000 compounds, 1% hits; in the data active = activation above about 30%; note: 0% is about no effect
Target sequence (P21728 whole entry, looked up): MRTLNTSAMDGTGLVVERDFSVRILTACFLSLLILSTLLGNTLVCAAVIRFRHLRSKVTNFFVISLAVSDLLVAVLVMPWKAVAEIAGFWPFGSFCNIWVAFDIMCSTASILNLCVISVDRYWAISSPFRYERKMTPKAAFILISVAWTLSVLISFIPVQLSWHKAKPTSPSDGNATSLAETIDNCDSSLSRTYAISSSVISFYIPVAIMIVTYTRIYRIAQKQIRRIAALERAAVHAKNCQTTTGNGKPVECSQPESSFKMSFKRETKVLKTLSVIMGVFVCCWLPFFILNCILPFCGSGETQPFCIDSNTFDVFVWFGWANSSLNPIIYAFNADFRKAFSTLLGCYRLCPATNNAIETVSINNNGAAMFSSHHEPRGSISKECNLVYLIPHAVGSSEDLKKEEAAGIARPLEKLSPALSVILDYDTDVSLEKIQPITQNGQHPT
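Tetracycline-induced HEK293 TREx D1 cells, force-coupled to calcium signalling, were dye-loaded with a no-wash calcium kit. Compound was pin-added after a 10 s baseline. Fluorescence was read kinetically at 1 cycle/s for 180 s, with calcium rises flagged as agonism.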
D1 antag – Antagonist of Human D 1 Dopamine Receptor: qHTS; D(1A) dopamine receptor (Homo sapiens), P21728; HEK293 TREx D1 cells, calcium flux, dopamine EC80; hits give low values; activity change, negative = inhibition, % at 10 µM; 360,000 compounds, 3.2% hits; AID 504652, 2011; in the data active = activity change below about -30%; note: % is set by controls: 0 for no effect and ±100 for the full control effect
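Kinetic fluorescence of a calcium dye serves as the read-out. D1-expressing Hek293 Trex cells, induced overnight at 30 C, are exposed to compound for 180 s before an EC80 dopamine addition, then read 180 s further.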
Chronic BCR inh – qHTS Assay to Find Inhibitors of Chronic Active B-Cell Receptor Signaling; 340,000 compounds, 0.05% hits; AID 493014, 2011; ABC-DLBCL IkBa-CBG/CBR reporter, luminescence ratio, 4 h; Potency, µM (series often up to 46.1 µM), inactives show top-dose activity change, negative = inhibition, actives largely listed as inhibitors; active = well fitted inhibition curve with a large enough effect in the signal ratio, with a control signal flat, not every such curve was filed as active; inconclusive = small, poorly fitted or top-dose-only effect, or effect the other way, or a change in a side signal; the % refers to the signal ratio;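 note: potency is the fitted concentration of half-maximal effect; plate controls were basal doxycycline-induced cells for no effect and cells given 10 µM MG132 for full effect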
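Doxycycline induced both beetle luciferases in TMD8 lymphoma cells; IKK-driven degradation limits the IkappaBalpha-fused green signal, while red luminescence normalises for cell number and nonspecific effects. Compounds tested up to 46 uM, 4 hrs.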
D1 potentiator – Potentiators of Human D1 Dopamine Receptor: qHTS. D(1A) dopamine receptor (Homo sapiens), P21728. HEK293 TREx D1 cells, calcium flux, dopamine EC20 potentiation. potentiation, % at 10 µM. 360,000 compounds, 0.036% hits; in the data active = potentiation above about 30%; note: 0% is about no effect
DRD3 agonist – qHTS of D3 Dopamine Receptor Agonist: qHTS; D(3) dopamine receptor (Homo sapiens), P35462; D3R DiscoveRx beta-arrestin cells, luminescence, 90 min; max activation, %; 410,000 compounds, 0.58% hits; AID 652048, 2013; in the data active = max activation above about 30%; note: 0% is about no effect
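Agonist-mode cell screen: cells plated at 1500/well and incubated overnight at 37 °C, then exposed to library compounds for 90 min at 37 °C. Detection reagent was added for 30–60 min at room temperature, and luminescence was read.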
Active calls of the source: *; ? = inconclusive; . = no result shown. The list is not random: actives were taken first. Their share in the collection is about 6%.

SMILES	D3 antag	D1 ag	D1 antag	Chronic BCR inh	D1 potentiator	DRD3 agonist
COc1ccccc1N1CCN(C(c2cc3cc(C)ccc3[nH]c2=O)c2nnnn2C2CCCC2)CC1 (stereo not given)	-8	-1	4	0%	-1	-20
CCN1CCCC1CNC(=O)c1cc(N)ccc1OC (stereo not given)	-52*	.	.	.	.	-16
COC(=O)c1ccc(OCC2c3cc(OC)c(OC)cc3CCN2C(=O)c2ccccc2C)cc1 (stereo not given)	.	-1	-11	-2%	-2	1
O=C(C1CCN(S(=O)(=O)c2cccc3cccnc23)CC1)N1CCn2c1nc1ccccc12	-184*	0	-4	16%	.	-40
Cc1cccc(C(=O)Nc2cccc(OCc3cc(=O)n4ccccc4n3)c2)c1	.	-1	-71*	.	-6	-11
COc1ccc(CCC(=O)N2CCN(S(=O)(=O)c3cccc(Cl)c3)CC2)cc1	-11	-1	-39*	4%	-4	3
C=CCc1c(C)nc2c(-c3ccccc3)cnn2c1N1CCOCC1	43	1	-32*	?	-8	10
NC(=O)CC(NC(=O)c1ccccc1)c1ccc(NC2CCN(Cc3ccccc3)CC2)c([N+](=O)[O-])c1 (stereo not given)	-8	2	8	?	-4	1
CCCCn1nc(-c2ccccc2)c2nc3ccccc3nc21	.	51*	-8	13%	2	.
CCOC(=O)N1CCC(NCCNC(=O)c2cccc(F)c2)CC1	-112*	3	-24	-16%	2	-68
CC(=O)NC(CC(=O)O)c1ccc([N+](=O)[O-])cc1 (stereo not given)	-6	1	4	-7%	-3	-8
C#CCOCCOCCOCCNc1nc(N2CCN(C(=O)CCCCCCCCCCNC(=O)[C@@H](CCC(=O)O)n3cc(CCCCCN)nn3)CC2)nc(N2CCN(C(=O)CCCCCCCCCCNC(=O)[C@H]([C@@H](C)CC)n3cc(CCCCCN)nn3)CC2)n1	10	19	54	?	37*	35*
CCCCN(C)CCNC(=O)C1CCN(c2nc3ccc(CC)cc3s2)CC1	.	65*	-55*	.	1	-15
C[C@@H]1CN([C@@H](C)CO)C(=O)CCCn2nncc2CO[C@H]1CN(C)Cc1cccc(C(F)(F)F)c1	-8	.	.	.	.	-8
CC(C)C(=O)Nc1ccc(C(=O)N2CCCCCC2)cc1	46	3	-5	25%	-6	2
C/C(=N\NC(=S)NCc1ccccc1)c1ccc(C#N)cc1	-15	0	-33*	-28%	-1	1
CCCOc1ccc(CNC(=O)c2cc3oc4ccccc4c3n2C)cc1	.	7	-7	.	-8	4
COc1ccc(/C(C)=N/Nc2nc(C)c(C(C)=O)s2)cc1	2	4	-33*	-2%	2	1
COc1cccc(C2CC(=O)Nc3c2c(=O)[nH]c2nc4ccccc4n32)c1 (stereo not given)	.	-1	3	.	-1	-8
O=S(=O)(c1ccc(NC2CCCc3ccccc32)nc1)N1CCOCC1 (stereo not given)	-1	6	-7	0%	-4	2
COc1ccccc1N1CCN(CCC(=O)Nc2ccc3c(c2)OCO3)CC1	-90*	0	-11	20%	-7	-6
COc1ccc(NC(=O)C2CCN(C(=O)c3ccccc3)CC2)cc1OC	-21	1	4	-1%	-2	0
O=C(OCc1nnc(-c2ccccc2)o1)c1ccc(S(=O)(=O)NCc2ccco2)cc1	-78*	0	-8	-2%	-7	-5
Cc1ccsc1/C=N/NC(=O)c1nnn(-c2nonc2N)c1C	10	1	0	-14%	-3	12
Cc1ccc(-c2nc3ccccn3c2Nc2ccccc2C)s1	.	-1	3	.	4	3
SMILES	D3 antag	D1 ag	D1 antag	Chronic BCR inh	D1 potentiator	DRD3 agonist
CC(C)c1cccc(C(C)C)c1OCCCCN1CCCC1	-58*	2	6	?	-5	-14
Cc1nn(C(=O)c2cccc([N+](=O)[O-])c2C)c(C)c1S(=O)(=O)N1CCOCC1	.	4	-1	.	-2	0
COc1ccccc1OCCCCN1CCCCC1	?	6	-16	5%	-4	-4
CC1(C(=O)NCc2ccccc2)CSCC(=O)N1CCOc1ccccc1 (stereo not given)	0	.	.	.	.	-13
CCCn1nc(C(=O)Nc2cccc(S(=O)(=O)N3CCOCC3)c2)c2ccccc2c1=O	23	.	.	.	.	-2
O=C(CSc1nnc(CNc2ccccc2)o1)N1CCc2ccccc21	14	5	-24	3%	-1	44*
CC(C)Cn1c(N)c(C(=O)COC(=O)/C=C/c2cccs2)c(=O)n(C)c1=O	1	15	-8	7%	3	33*
COc1cc(C)ccc1Oc1ccc([N+](=O)[O-])cc1	0	.	.	.	.	-12
COC(=O)c1cc(NC(=O)c2nn(C)c3c2COc2ccccc2-3)cc(C(=O)OC)c1	.	0	-55*	.	-2	9
COc1ccc(CCNC(=O)c2ccc3c(c2)N=C(C)c2ccccc2S3)cc1OC	.	2	-3	.	-2	3
CCN(CC)CCNC(=S)Nc1ccc(Cl)cc1	-51*	12	-1	2%	-3	-11
Cc1ccccc1-c1cc(C(=O)N/N=C/c2cccnc2)c2ccccc2n1	15	1	5	-19%	-4	-8
Cc1nccn1CCOc1ccccc1Cl	-22	7	-34*	?	-7	-8
C[C@@H]1CN([C@H](C)CO)C(=O)CCCn2nncc2CO[C@H]1CN(C)Cc1cccc(C(=O)O)c1	-24	.	.	.	.	-7
Cc1ccc(-c2nnc(Sc3nc4ccccc4o3)c3ccccc23)cc1	?	2	-20	?	0	-33
Cc1ccc2scc(N3CCCCC3C)c(=O)c2c1 (stereo not given)	.	2	11	.	1	2
Cc1cccc(C(=O)NCC(=O)N2CCN(S(=O)(=O)c3ccccc3)CC2)c1	19	4	0	7%	-2	3
Cc1ccc(S(=O)(=O)N2[C@@H](Cc3ccccc3)CO[C@H]2CC(=O)c2cccc3ccccc23)cc1	8	.	.	.	.	-1
Cc1cc(=O)[nH]c2c(C)c(N)ccc12	7	3	7	0%	3	4
CC1Cc2ccccc2N1C(=O)CN1C(=O)NC(C)(c2ccc3c(c2)OCCO3)C1=O (stereo not given)	24	38*	12	?	5	9
COC(=O)c1[nH]c2cccc(OC)c2c1NC(=O)CCN1CCN(c2ccccc2OC)CC1	-90*	0	-39*	-5%	-11	-46
